The results in this text go back to PubChem BioAssay (NCI).

Structures are written as SMILES. About 83,000 compounds went through this panel and 20% of them were active in at least one assay; those are over-represented in the sample as a whole.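 For each line, cells grew in 96-well plates with the test compound present at a single concentration for 48 hours.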 A number with no mark means an inactive call. The source made the active and inactive calls. The calls were made as follows: active = growth percent below 10; inactive = the rest.

The experiment has as its system HL-60(TB) leukemia. Description: NCI-60 one-dose screen, 48 h (100 = growth as untreated, 0 = no growth, -100 = all killed). Conditions: 10 µM unless noted.
In the case of `Cc1ccc(Nc2nnc(-c3ccc(Cl)cc3)o2)c(C)c1`, the growth is 84.2%.

Regarding `Cc1cc2nc(CC(=O)c3ccncc3)c(=O)[nH]c2cc1C`, the growth was 89.8%.

Consider `COc1cc(C2C3=C(COC3=O)N(CCO)c3cc4c(cc32)OCCO4)cc(OC)c1OC` (stereo not given), for which the growth is -21.8% (active).

For the compound `Cc1ccccc1NC(=O)c1sc2nc3c(cc2c1N)CCCC3`, the growth was 11.8%.

`O=C(NNc1nc2cc(F)ccc2n2c(CN3CCOCC3)ccc12)c1ccccc1`: the growth is -1.51% (active).

Take `CCN(CC)CC(=O)Nc1ccc2ncnc(Nc3ccc(Oc4cccc(F)c4)c(Cl)c3)c2c1`: the growth is 16.2%.

Turning to `Cc1cc(N2CCCCC2)nc(NCc2cc(Nc3ccnc4cc(Cl)ccc34)ccc2F)n1`, the growth was -65.7% (active).

For `Oc1ccccc1N=Cc1ccccc1`, the growth was 84.2%.

Turning to `Cc1ccc(OCC(=O)Nc2ccc(Oc3ccccc3)cc2)c([N+](=O)[O-])n1`, the growth is 69%.

Turning to `[2H]C([2H])([2H])Oc1ccc(/C=C/C(=O)/C=C(O)/C=C/c2ccc(OC([2H])([2H])[2H])c(OC([2H])([2H])[2H])c2)cc1OC([2H])([2H])[2H]`, the growth was 54.5%.

For the compound `N#Cc1c(-c2ccccc2)cc(-c2ccccc2)n(CCCCC(=O)NO)c1=O`, the growth was 11%.

For `CC(C)C[C@@H](NC(=O)[C@@H](Cc1ccccc1)NC(=O)c1cnccn1)B1Oc2ccc(C[C@H](NC(=O)[C@H](Cc3ccc4c(c3)OB([C@@H](CC(C)C)NC(=O)[C@@H](Cc3ccccc3)NC(=O)c3cnccn3)O4)NC(=O)[C@@H](N)CC3CCC4OB([C@@H](CC(C)C)NC(=O)[C@@H](CC5CCCCC5)NC(=O)C5CNCCN5)OC4C3)C(=O)NCCCC[C@@H]3NC(=O)[C@@H](Cc4ccccc4)NC(=O)[C@H](CC(=O)O)NC(=O)CNC(=O)[C@H](CCCNC(=N)N)NC3=O)cc2O1` (stereo not given in full), the growth was -2.54% (active).

Regarding `COc1ccc2c(c1)C(=O)/C(=C/c1ccc(O)cc1)O2`, the growth is 59.4%.

Regarding `COc1ccc(/C=C2\COc3ccc(O)c(O)c3C2=O)c(OC)c1OC`, the growth was -28.8% (active).

`Cc1nc(N=C(N)N)nc2ccc3ccccc3c12`: the growth was 22.6%.

As for `OCCCc1n(Cc2ccc3ccccc3c2)c2ccccc2[n+]1Cc1ccc2ccccc2c1`, the growth was -43.5% (active).

With `Cc1nc(Nc2ccc(NC(=S)Nc3ccccc3)cc2)c2ccccc2n1`, the growth is 86.4%.

On to `CC(C)(C)c1cc(/C=N/NC(=O)c2ccccc2NC(=O)c2cccs2)c(O)c(C(C)(C)C)c1`, for which the growth is 14.1%.

On to `CC(=O)c1c(C)[nH]c(-c2nc3ccc(N4CCN(C)CC4)cc3[nH]2)c1-c1ccccc1`, for which the growth was 4.85% (active).

Regarding `CN(C)C[C@@H]1CCn2cc(c3ccccc32)C2=C(C(=O)NC2=O)c2cn(c3ccccc23)CCO1`, the growth is -23.5% (active).

On to `COc1ccc(C(=O)O)cc1.[Ag]`, for which the growth is -46% (active).

For the compound `O=C(Nc1ccc(Cl)cc1)c1cc(-c2ccc(Cl)cc2)c2sc(=O)[nH]c2n1`, the growth is -53.7% (active).

Consider `CC(C)C(C)(C)c1ccc(O)cc1`, for which the growth was 104%.

`CCN(CC)CCCNCc1cc(-c2ccccc2)nc2ccccc12`: the growth is -19.3% (active).

For the compound `OC(c1cccc(C(F)(F)F)c1)c1cnccc1NC1CCCCCC1` (stereo not given), the growth is -30.7% (active).

Consider `CCOC(=O)c1cc(-c2ccccc2)nc(N)n1`, for which the growth is 101%.

Turning to `O=C(Nc1cccc(Cl)c1)Oc1c(Cl)c(Cl)c(Cl)c(Cl)c1Cl`, the growth is 101%.

On to `c1coc([C@@H]2C[C@@H]3Cc4ccc5ccccc5c4N2O3)c1`, for which the growth was 100%.

For `COC1=C(OC)C(=O)C(CCCCCCCCCCO)=C(C)C1=O`, the growth was 76.8%.

As for `CCc1cccc(CC)c1N1C(=O)C=CC1=O`, the growth is -7.6% (active).

Regarding `CCC1C(=O)COC1=O` (stereo not given), the growth was 96.9%.

Consider `O=C1C(Br)=CC2C1C1C3CCC3C2(Br)C12OCCO2` (stereo not given), for which the growth was -6.23% (active).

As to `O=C1/C(=C\c2cccn2Cc2ccc(Cl)cc2)c2ccccc2N1c1c(Cl)cccc1Cl`, the growth is 79.7%.

Take `Cc1cc(N2CCCCC2)nc(N(CCNc2ccnc3cc(Cl)ccc23)Cc2ccccn2)n1`: the growth is 41.6%.

In the case of `Clc1ccc2sc(-c3ccccc3)nc2c1`, the growth is 86.2%.

Regarding `O=C(/C=C/C12c3ccccc3C(c3ccccc31)C1C(=O)NC(=O)C12)c1cccs1` (stereo not given), the growth was 6.95% (active).

As to `CN(CCc1ccccc1)C(=S)N(C(=O)c1ccc([N+](=O)[O-])cc1)c1ccc(Cl)cc1`, the growth is 45%.

With `CCOC(=O)C1=C(c2ccccc2)N=c2s/c(=C/c3ccc(Br)cc3)c(=O)n2C1c1ccc(O)cc1` (stereo not given), the growth is 94.9%.

Take `Cc1c2cnccc2c(C)c2c1c1cc(C(=O)O)ccc1n2C`: the growth was 5.27% (active).

Consider `N#Cc1c(N)n(C2OC(CO)C(O)C2O)c2ncnc(N)c12` (stereo not given), for which the growth was -67.1% (active).
